Test results: PMC5540273 (PLoS ONE, 2017)
Values joined by “and” are separate entries in the source; they are usually repeats but may differ in a detail not shown here. Equal values may be shown once. Read-outs that look alike come from different tables or passages of the source.

Legend:
PHKG1 = conditions: concentration: 1 μM, replicates: in singlicate; n = 1
PHKG2 = conditions: n = 1
PIK3C2B = conditions: n = 1
PIK3C2G = conditions: concentration: 1 μM, replicates: in singlicate; n = 1
PIK3CA = conditions: concentration: 1 μM, replicates: in singlicate; n = 1
PIK3CB = conditions: n = 1
PIK3CD = conditions: n = 1
PIK3CG = conditions: n = 1
PIK4CB = test system: T1, PIK4CB; conditions: n = 1
T1 construct: gene PI4KB

PIKFYVE = conditions: concentration: 1 μM, replicates: in singlicate; n = 1
[1] = concentration: 1 μM, replicates: in singlicate
[2] = concentration: 1 μM,replicates: in singlicate, 1 µM
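Also: KINOMEscan kinase panel screen.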

SMILES	%Inh (PHKG1)	%Inh (PHKG2; [1])	%Inh (PIK3C2B; [1])	%Inh (PIK3C2G)	%Inh (PIK3CA)	%Inh (PIK3CB; [1])	%Inh (PIK3CD; [1])	%Inh (PIK3CG; [1])	%Inh (PIK4CB; [1])	%Inh (PIKFYVE)	%Inh (PHKG2; [2])	%Inh (PIK3C2B; [2])	%Inh (PIK3CB; [2])	%Inh (PIK3CD; 1 µM)	%Inh (PIK3CG; [2])	%Inh (PIK4CB; [2])
Cn1cncc1-c1ccc2ncnc(Nc3ccc(OCc4ccccc4)cc3)c2c1 [GW320571]	5%	1%	61%	57%	0%	0%	7%	6%	0%	0%						
Cn1ccc2ncnc(Oc3ccc(NC(=O)Nc4ccccc4)cc3)c21	0%	0%	0%	22%	0%	16%	0%	0%	0%	21%						
O=C(Nc1n[nH]c2nc(-c3nccs3)c(Br)cc12)C1CCCC1 [SB-742609]	0%	0%	0%	0%	0%	0%	0%	0%	0%	0%						
Cc1ccc(C(=O)Nc2ccc(Nc3ccnc4cc(-c5ccccn5)ccc34)cc2O)cc1.Cl [GW440146]	0%	0%	0%	0%	0%	0%	100%	0%	0%	4%						
Cn1ccc2ncnc(Oc3ccc(Nc4nc5ccccc5[nH]4)cc3)c21	0%	25%	0%	0%	0%	0%	0%	0%	0%	0%						
CCn1c(-c2ccccn2)nc2cnccc21 [SB-736398]	0%	0%	0%	0%	0%	18%	5%	0%	0%	32%						
Cc1cccc(-c2nc(Nc3ccncc3)c3ccccc3n2)n1 [GW855857]	47%	3%	0%	0%	0%	0%	0%	0%	0%	57%						
Cl.c1ccc(-c2n[nH]cc2-c2ccnc(-c3ccc(CN4CCOCC4)cc3)c2)nc1 [GW776245]	0%	14%	16%	0%	0%	0%	0%	33%	0%	0%						
CC1=C(C(=O)Nc2cc3cn[nH]c3cc2F)C(c2ccc(C(F)(F)F)cc2)CC(=O)N1 (stereo not drawn) [GSK429286]	0%	0%	0%	0%	0%	0%	34%	0%	0%	0%						
Cc1ccccc1-n1cnc2c(N)ncnc21 [SKF-97510]	0%	10%	0%	10%	0%	0%	0%	0%	0%	0%						
COc1ccc(Nc2nccc(NCCNC(=O)Nc3ccccc3F)n2)cc1 [GSK1379901]	0%	0%	0%	0%	0%	0%	0%	0%	11%	0%						
CCCc1ccc(S(=O)(=O)NC2CCN(c3ccnc(Nc4ccc(F)cc4)n3)C2)cc1 (stereo not drawn) [GSK1379715]	0%	0%	0%	0%	0%	0%	34%	0%	0%	0%						
Nc1ncnc2[nH]c(-c3ccccc3)nc12 [AH5015]	0%	0%	0%	0%	0%	0%	0%	0%	37%	8%						
CSc1nn2c(=O)cc(N3CCOCC3)nc2n1Cc1cccc(C(F)(F)F)c1C [GSK2363608]	0%			0%	9%					0%	5% and 0%	25% and 20%	97% and 100%	94.4% and 94.3%	17% and 16%	14% and 4%
COc1cc2ncn(-c3cc(OCC4CCCO4)c(C(N)=O)s3)c2cc1OC (stereo not drawn) [GSK204607]	0%	3%	0%	0%	0%	0%	0%	19%	0%	0%						
COc1cccc(NC(=O)NC2CCN(c3ccnc(Nc4ccc(F)cc4)n3)C2)c1 (stereo not drawn) [GSK1379721]	0%	0%	11%	0%	3%	0%	0%	13%	0%	31%						
Nc1nc(-c2nccs2)c(-c2ccnc3ccccc23)s1 [GW693542]	2%	0%	0%	0%	0%	0%	0%	0%	0%	0%						
COc1ccc(CNC(=O)NC2CCN(c3ccnc(Nc4cc(OC)c(OC)c(OC)c4)n3)C2)cc1 (stereo not drawn) [GSK1379748]	0%	31%	0%	0%	0%	0%	3%	0%	46%	6%						
